MLLE-PAM2 inh = inhibitors of microRNA-mediated deadenylation, human PABP1 MLLE binding | inhibition, % at 20 µM | P11940 | AID 588489 | 0.36% of 360,000 active | GST-MLLE / FITC-PAM2 fluorescence polarization; in the data active = inhibition above about 35%, passing the limit was not always enough;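 note: plate controls were DMSO wells with GST-MLLE for no effect and wells lacking GST-MLLE protein for full effect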
Target sequence (P11940 whole entry, looked up): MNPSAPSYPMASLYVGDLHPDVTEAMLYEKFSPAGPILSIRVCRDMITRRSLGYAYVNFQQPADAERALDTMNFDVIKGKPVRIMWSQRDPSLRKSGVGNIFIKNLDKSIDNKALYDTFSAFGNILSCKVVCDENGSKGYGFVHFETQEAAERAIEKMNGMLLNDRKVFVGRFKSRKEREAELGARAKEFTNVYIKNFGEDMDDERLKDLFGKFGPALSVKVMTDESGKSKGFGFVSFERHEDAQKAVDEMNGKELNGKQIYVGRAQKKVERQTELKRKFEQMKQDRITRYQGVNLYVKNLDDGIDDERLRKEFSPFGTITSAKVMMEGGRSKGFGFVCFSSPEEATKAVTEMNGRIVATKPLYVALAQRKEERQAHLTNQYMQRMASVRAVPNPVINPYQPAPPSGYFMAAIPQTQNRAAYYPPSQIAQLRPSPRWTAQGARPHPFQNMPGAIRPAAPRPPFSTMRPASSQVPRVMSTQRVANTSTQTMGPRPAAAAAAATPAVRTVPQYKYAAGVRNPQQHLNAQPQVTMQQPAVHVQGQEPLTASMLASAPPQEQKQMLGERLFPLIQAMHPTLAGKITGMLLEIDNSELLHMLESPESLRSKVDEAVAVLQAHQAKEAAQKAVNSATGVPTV
PERK inhibitor = human PERK inhibition, primary cell-based screen; Q9NZJ5; CHO PERK-DD fusion, SEAP luminescence translation reporter; inhibition, % at 5.6 µM; 0.17% of 220,000 active; AID 1416;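 active = inhibition above the mean inhibition of all tested compounds plus 3 SD, set separately per screening campaign, cut at about 2.9% in these data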;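 note: PERK kinase domain activated by AP20187 dimerizer at 100 nM; 0% = DMSO with dimerizer and 100% = rapamycin at 8.4 µM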
PABP polyA inh = blocks human PABP binding to poly(A) RNA; fluorescence polarization; 1% of 290,000 active; P11940; AID 2014; inhibition, % at 35 µM;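 note: calls also rest on retests at 20 µM and on dose response follow-up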
eIF4H FP inh = inhibitors of RNA binding by human eIF4H. Q15056. eIF4H fluorescence polarization binding assay. inhibition, % at 35 µM. 0.94% of 290,000 active. AID 2012;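 note: calls also rest on retests at 20 µM and on dose response follow-up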
eIF4E-4G inh = inhibitors of eIF4E and eIF4G interaction in translation initiation; P63073+Q04637; TR-FRET eIF4E-eIF4GI(517-606) binding, 2 h; inhibition, % at 21.7 µM; 0.37% of 220,000 active; AID 782;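 active = inhibition above about 30%, limit read from the data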;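 note: 0% = full FRET control wells and 100% = background wells lacking eIF4GI fragment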
The depositor's hits bear a star; ? = inconclusive; . = no result given; + = active, no number; [ ] = another dose, or the depositor's remark. Hits are enriched below; roughly 1.6% of the tested compounds scored in any of these assays. Unless noted, the rule behind the calls is not given here.

SMILES	MLLE-PAM2 inh	PERK inhibitor	PABP polyA inh	eIF4H FP inh	eIF4E-4G inh
CC1(C)Cc2c(sc(NC(=O)c3ccco3)c2C#N)C(C)(C)N1	.	.	98.8*	60.7*	.
CC1CC(C)(C)NC(=S)S1 (stereo unspecified)	41.1*	0.2	-5.2	-4.4	14.5
C=CCn1c(O)c(N=NC(=O)OCC)c2ccccc21	5.2	0.3	73.9	+	3.1
Cc1c(C)c2ccc(OC(C)C(=O)N[C@@H](Cc3c[nH]c4ccccc34)C(=O)O)c(C)c2oc1=O (stereo partly specified)	-0.2	.	20.1	-5.3	.
CCOC(=O)C(C)On1c(-c2ccccc2)nc2ccc([N+](=O)[O-])cc21 (stereo unspecified)	14.5	-1.1	-0.2	-2.6	12.8
Nc1ccc2c(c1)C/C(=C/c1ccco1)C2=O	-30.9	0.8	+	93.3*	21.7
COc1cc(NC(C)C(=O)N2CC(C)OC(C)C2)cc(OC)c1 (stereo unspecified)	1.9	-0.7	51.1*	?	-1.5
NC(=O)c1c(N)sc2c1CCCCC2	12.5	0.4	48.2	20.5	.
CCOc1ccccc1NC(=O)C1=C(C)NC(=S)NC1c1cccs1 (stereo unspecified)	-120.9	-1.0	50.9*	-1.9	-3.6
Cc1ccc(N(C(C)C(=O)Nc2ccc(S(=O)(=O)N3CCOCC3)cc2)S(C)(=O)=O)cc1 (stereo unspecified)	9.1	0.3	11.4*	?	8.2
COc1ccc(N2C(=O)[C@@H]3[C@H](C2=O)[C@H]2c4ccccc4C=CN2[C@@H]3C(=O)Nc2ccccc2)cc1	3.9	-0.4	?	?	2.6
Cc1cc(C)n(CCCO)c(=O)c1C#N	-4.2	0.3	-5.1	-1.8	-2.5
COc1cc(OC)c2ccc(=O)oc2c1	13.7	.	.	.	.
COc1ccc(N/C=C\C(=O)c2ccc(C)cc2)cc1OC	-9.9	0.1	-10.6	-0.2	3.4
CCN(CC)c1ccc(NC(=O)c2cccnc2)cc1	-1.6	1.4	-14.4	12.6	-3.1
O=C(Nc1nnc(C2=COCCO2)o1)c1cccc(Br)c1	20.5	.	0.2	-2.0	.
CCN(CC)S(=O)(=O)c1ccc(NC(=O)c2cc(C(=O)OC)cc([N+](=O)[O-])c2)cc1	1.0	0.1	1.2	7.5	33.4*
O=C(Nc1ccc(F)cc1F)c1cc(-c2ccco2)nc2ccccc12	3.0	.	9.3	-2.7	.
OCCCNC(=S)Nc1ccc2nc(-c3ccccn3)c(-c3ccccn3)nc2c1	34.2	1.0	38.5	12.0	6.6
CC(C)(C)c1ccc(C(=O)Oc2ccccc2CCC(=O)O)cc1	-2.7	3.4*	9.6	-3.5	1.5
COc1ccc(OCCCN2CCCC(C)C2)cc1 (stereo unspecified)	11.2	-0.1	18.6	5.8	2.2
O=[N+]([O-])c1cc(/C=N\Nc2nccs2)ccc1O	.	0.3	92.2*	93.0*	49.4*[fluorescence artefact?]
O=c1[nH]c(SCc2ccccc2)nc2ccsc12	3.8	-0.8	2.6	0.2	0.5
Cc1ccc(C)c(/C(O)=C2/C(=O)C(=O)N(CCN3CCOCC3)C2c2ccco2)c1 (stereo unspecified)	11.6	0.1	25.1	54.8*	2.9
CCOC(=O)CNc1ccc2c(c1)OCO2	127.4	0.8	104.9*	?	-0.7
SMILES	MLLE-PAM2 inh	PERK inhibitor	PABP polyA inh	eIF4H FP inh	eIF4E-4G inh
O=C1CC(/C=C/c2ccco2)=Nc2ccccc2N1	33.8	0.4	112.8*	94.9*	-3.6
Oc1cccc(C=NCc2ccccc2)c1O	-1.5	0.7	46.1*	90.3*	1.6
Cc1cccc2cc(=O)[nH]c(C)c12	-85.6	0.1	55.1*	0.2	-5.1
CCC(C)C(NS(=O)(=O)c1ccc(C)cc1)C(=O)O (stereo unspecified)	-1.9	0.7	6.4	10.3	3.1
O=C(N/N=C/c1ccc(O)c(O)c1O)/C(=C/c1ccc([N+](=O)[O-])cc1)NC(=O)c1ccccc1	37.0	0.5	58.6*	104.9*	21.7
O=C(N/N=C/c1ccc([N+](=O)[O-])o1)c1cc2c(ccc3ccccc32)o1	-5.5	0.6	31.6*	75.5	38.5*
C=CCn1c(=O)/c(=C/c2ccc(C)o2)s/c1=C(/C#N)C(=O)c1ccccc1	-111.3	0.3	128.2*	?	1.1
Oc1ccc2c(c1)C1CCCC1(N1CCOCC1)O2 (stereo unspecified)	9.5	1.6	33.0	34.0	4.7
CCCSc1nnc(N2C(=O)C(O)=C(C(=O)c3ccco3)C2c2ccccc2F)s1 (stereo unspecified)	18.8	.	94.6*	?	.
O=C(c1cc2cc([N+](=O)[O-])ccc2oc1=O)n1cccn1	0.1	0.8	2.3*	98.5	1.6
COc1cc(N=c2ssnc2Cl)c(OC)cc1Cl	16.5	0.4	14.2	-2.3	72.8*[fluorescence artefact?]
C/C(=N\Nc1ccc(C(F)(F)F)cn1)c1ccncc1	1.7	0.5	79.9*	+	-1.3
O=C(Sc1cccc2cccnc12)c1ccccc1Br	36.9*	.	5.4	-5.7	.
O=c1[nH]c(-[n+]2ccccc2)c(/C=N/N=C(\[O-])c2ccccc2)s1	21.1	2.8	15.8	13.5	-0.6
COc1ccc([N+](=O)[O-])cc1NC(=O)CS(=O)(=O)c1ccc(C)cc1	-1.8	-0.8	-8.8	1.7	1.8
O=C(COc1ccccc1)c1cn(CC(=O)N2CCOCC2)c2ccccc12	-7.0	0.0	107.4*	95.4*	4.3
CCN(CC)CCCNC(=O)CC1Sc2ccccc2NC1=O (stereo unspecified)	-1.7	1.0	-3.0	-5.5	32.0*
O=C(O)c1ccc2c3c(cccc13)C(=O)N(c1ccccc1)C2=O	-0.4	0.9	-14.5	81.1	11.0
Cc1ccc(NC(=O)CSc2nn(-c3ccccc3)c(=S)s2)cc1S(=O)(=O)N(C)C	-21.5	-0.3	1.8	-4.8	-2.9
O=C(NCCCO)Nc1ccc2nc(-c3ccco3)c(-c3ccco3)nc2c1	.	0.6	?	?	48.2*
O=C1/C(=C/c2ccco2)Oc2c1ccc(O)c2CN1CCCCC1	69.9	0.6	0.5	99.7	6.7
O=C(NN1C(=O)C2CC=C(Cl)CC2C1=O)c1ccncc1 (stereo unspecified)	1.5	2.0	9.7*	?	6.3
Cc1cc(=O)oc2c(CN3CCCC3)c(O)c(Cl)cc12	12.0	.	45.6	61.1	.
C/C(CC(=O)Nc1ccc(N(C)C)cc1)=N\NC(=O)c1ccc(F)cc1	-2.5	.	-8.1	-14.7	.
COC/C=C/C1=CC2=CC(=O)C(C)(OC(=O)c3cnc4ccccc4n3)C(=O)C2=CN1Cc1ccc(OC)cc1 (stereo unspecified)	5.8	.	28.9	50.1*	5.5
SMILES	MLLE-PAM2 inh	PERK inhibitor	PABP polyA inh	eIF4H FP inh	eIF4E-4G inh
CN1CCN(C(=O)c2cc(Cl)cc(Cl)c2NC(=O)c2ccco2)CC1	-0.4	0.2	-4.4	2.0	1.6
CCc1nc(SCC(=O)Nc2ccc3c(c2)OCCO3)c2oc3ccccc3c2n1	1.1	-0.9	3.7	-0.4	-4.8
O=C1/C(=C/C=C/c2ccco2)SC(=S)N1NS(=O)(=O)c1ccccc1	-2.4	0.9	89.3*	88.6*	33.9*
C=CCn1c(SCC(C)=O)nc2scc(-c3ccco3)c2c1=O	-3.2	.	43.6*	67.1*	.
CCCCC1NC(C(=O)O)CS1 (stereo unspecified)	38.1*	1.1	-0.7	-2.2	-8.0
Cc1cccc(C(=O)OC2CCCN(C)C2)c1C (stereo unspecified)	-0.1	.	-1.1	-1.5	.
CCCCc1ccc(NC(=O)CSc2nnc(C)c(=O)n2N)cc1	14.1	.	0.5	-0.9	.
CN1CCN(c2ccncc2S(=O)(=O)N2CCCCC2)CC1	-8.4	.	-8.0	1.0	.
CCOc1ccc(NC(=O)CCS(=O)(=O)c2ccc(Br)cc2)cc1	7.4	.	22.2	76.1*	.

Screening results as filed in PubChem BioAssay.
